Results: the supplement of paper PMC12669032

Experiments:
Assay in all cases: growth AUC relative to DMSO control (median of replicates) (fraction); higher = more growth (less inhibition), active = hit call of the paper
Settings in all cases: 20 µM; 24 h;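 active = AUC reduced over 20% with Padj below 0.05 in at least 2 of 3 replicates; inactive = otherwise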
[1] = system: Coprococcus comes
Summary of the method: (§1)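 Hourly OD600 readings over 24 h tracked anaerobic gut bacterial monocultures grown at 37 °C in mGAM from OD600 0.05 with 20 µM compound (1% DMSO). After the minimum OD was set to 0, area under the growth curve was normalised to the plate median of solvent-only wells, or to row and column medians on the industrial chemical plate. Values are medians of three biological replicates grown on separate days.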

[2] = system: Escherichia coli ED1a
Summary of the method: as §1

[3] = system: Escherichia coli IAI1
Summary of the method: as §1

[4] = system: Eubacterium rectale
Summary of the method: as §1

[5] = system: Fusobacterium nucleatum subsp. animalis
Summary of the method: as §1

[6] = system: Lactobacillus gasseri
Summary of the method: as §1

[7] = system: Lactobacillus paracasei
Summary of the method: as §1

[8] = system: Odoribacter splanchnicus
Summary of the method: as §1

[9] = system: Parabacteroides distasonis
Summary of the method: as §1

[10] = system: Parabacteroides merdae
Summary of the method: as §1

Measured: growth AUC

NC(=S)c1c(Cl)cccc1Cl
inactive: [1] 1.01 | [2] 0.994 | [3] 0.979 | [4] 1.22 | [5] 0.822 | [6] 0.884 | [7] 0.953 | [8] 0.985 | [9] 0.965 | [10] 0.887

CCOc1ccccc1OS(=O)(=O)NC(=O)Nc1nc(OC)cc(OC)n1
inactive: [1] 1.01 | [2] 1.01 | [3] 1.01 | [4] 0.938 | [5] 1 | [6] 1.11 | [7] 0.736 | [8] 1.15 | [9] 1.02 | [10] 1.02

CC(C)=CC1C(C(=O)OCc2coc(Cc3ccccc3)c2)C1(C)C (stereo not given)
inactive: [1] 1.01 | [2] 0.996 | [3] 1.01 | [4] 0.917 | [5] 0.878 | [6] 1.06 | [7] 1.12 | [8] 0.98 | [9] 1.01 | [10] 0.944

CO/N=C(/C(=O)OC)c1ccccc1CO/N=C(\C)c1cccc(C(F)(F)F)c1
inactive: [1] 0.976 | [2] 0.978 | [3] 0.985 | [4] 0.973 | [5] 0.953 | [6] 1.1 | [7] 0.831 | [8] 1.01 | [9] 0.887 | [10] 0.901

CCN(CC)C(=O)/C(Cl)=C(/C)OP(=O)(OC)OC
inactive: [1] 0.978 | [2] 0.942 | [3] 0.953 | [4] 1.08 | [5] 1 | [6] 0.886 | [7] 0.969 | [8] 0.935 | [9] 0.888 | [10] 0.978

Cc1cc(Cl)ccc1N=CN(C)C
inactive: [1] 1.01 | [2] 0.998 | [3] 0.963 | [4] 1.16 | [5] 0.978 | [6] 1.04 | [7] 0.997 | [8] 1.01 | [9] 1.03 | [10] 0.988

COC(=O)NCc1cc(/C(C)=N\OCc2cccc(C)n2)ccc1Cl
inactive: [1] 1.05 | [2] 0.979 | [3] 0.995 | [4] 1.08 | [5] 0.934 | [6] 0.893 | [7] 0.969 | [8] 1 | [9] 0.772 | [10] 0.947

CCOC(=O)C(O)(c1ccc(Cl)cc1)c1ccc(Cl)cc1
inactive: [1] 0.953 | [2] 1.03 | [3] 0.968 | [4] 1.02 | [5] 0.879 | [6] 1.03 | [7] 0.979 | [8] 0.992 | [9] 0.823 | [10] 0.92

Cc1ccc(N=CN(C)C=Nc2ccc(C)cc2C)c(C)c1
inactive: [1] 1.04 | [2] 1.01 | [3] 1.01 | [4] 1.06 | [5] 1.09 | [6] 0.967 | [7] 1.06 | [8] 1.02 | [9] 0.988 | [10] 1.01

CCCSC(=O)N(CCC)CCC
inactive: [1] 0.994 | [2] 0.974 | [3] 0.985 | [4] 1.01 | [5] 1 | [6] 1.01 | [7] 0.954 | [8] 1.01 | [9] 0.995 | [10] 0.991
